# Screening data: PubChem, several laboratories
# In the library only some 1.4% were active in any assay of this set; here they are far more common.
# Sa RN4220 lethal: kills Staphylococcus aureus RN4220 | inhibition, % (no concentration beside the values) | 330,000 compounds, 0.33% hits | AID 1259311 | S. aureus RN4220 growth, OD600, 16 h; in the data active means inhibition above about 85%;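 further: plate controls were untreated cells for no effect and reference antibiotic for full effect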
# CCHF vOTU inh-1: CCHFV vOTU protease inhibition | Pep-AMC fluorescence | inhibition, % at 11.5 µM | 370,000 compounds, 0.55% hits | AID 651958; further: 0% = vehicle wells with enzyme and 100% = no enzyme wells
# ugtP null kill: kills S. aureus RN4220 lacking UgtP; S. aureus RN4220 ugtP deletion, OD600 growth, 16 h; growth inhibition, % (no concentration beside the values); 330,000 compounds, 0.54% hits; AID 1259309; in the data active means growth inhibition above about 68%;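 further: plate controls were untreated wells for no effect and antibiotic for full effect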
# Mtb hypoxia inh: inhibitors of hypoxia-regulated fluorescent reporter in Mycobacterium tuberculosis. fluorescence inhibition, % (test concentration not listed). M. tuberculosis hypoxia-regulated fluorescent reporter, fluorescence. 300,000 compounds, 0.1% hits. AID 1159583; in the data active means fluorescence inhibition mostly above about 23%, no sharp cut-off; inactive means mostly below about 17%
# PriA SSB inh: blocks PriA binding to SSB C-terminal tail; AlphaScreen SSBct-PriA binding, biotinylated peptide; AID 1272365; inhibition, % at 33 µM; 430,000 compounds, 0.6% hits; in the data active means inhibition mostly above about 37%, no sharp cut-off; inactive means mostly below about 20%;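 further: plate controls were negative control peptide for no effect and reference peptide for full effect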
# CCHF vOTU inh-2: confirmation of CCHF virus vOTU protease inhibitors; shares compounds with CCHF vOTU inh-1; Recombinant CCHFV vOTU, Pep-AMC fluorescence; inhibition, % at 11.5 µM; 1,900 compounds, 17% hits
# Active calls of the source: *; i = inactive; · = not tested or not shown. Unless noted, no stated cut-off is given here; in the data, active means inhibition above about 30%; inactive means the rest.
SMILES,Sa RN4220 lethal,CCHF vOTU inh-1,ugtP null kill,Mtb hypoxia inh,PriA SSB inh,CCHF vOTU inh-2
CCN(CC)c1ccc(C(=O)NN=Cc2ccc(N3CCOCC3)cc2)cc1,6,·,-1,1,5,·
COC1=CC(=Cc2c(N)n3nc(CC(=O)N4CCCCC4)sc3nc2=O)C=C(OC)C1=O,·,34*,·,·,-2,4
CC(=O)Nc1ccc(S(=O)(=O)NC2=C(N3CCN(C)CC3)C(=O)c3ccccc3C2=O)cc1,8,53*,3,0,-4,30*
C[C@@H]1Cc2c(O)c(O)cc(O)c2C(=O)O1,1,·,-2,·,-2,·
CC(C)C(C(=O)NCc1ccco1)N(C(=O)CNS(=O)(=O)c1ccccc1)c1ccccc1 (centres undefined),0,34*,1,5,-14,-13
O=C(Nc1ccc(N2CCCCC2)cc1)c1ccc([N+](=O)[O-])o1,0,18,44,·,-1,·
CC(C)Cc1ccc(-c2cc3nc(NCCCn4ccnc4)ccn3n2)cc1,·,30*,·,·,·,2
CC(=O)c1cccc(NC(=O)C2(C)Cc3c(-c4cccc(C(F)(F)F)c4)ccnc3O2)c1 (centres undefined),·,33*,·,·,·,5
Nc1cccc2cnccc12,2,48*,8,-3,3,-16
O=C(COC(=O)c1ccc([N+](=O)[O-])s1)Nc1ccc(Cl)cn1,6,41*,-19,-1,7,51*
O=C(c1ccc(F)c(F)c1)N1CCN(Cc2nc3ccccc3n2Cc2ccccc2)CC1,·,·,·,·,6,·
CN1CCCc2cc(C(CNC(=O)Cc3cccs3)N3CCCCC3)ccc21 (centres undefined),·,·,·,·,14,·
CC(=O)N(Cc1ccc(F)cc1)C1=C(NCCc2ccccc2)C(=O)c2ccccc2C1=O,33,87*,-1,·,74,63*
C[C@H](CO)N1C[C@H](C)[C@@H](CN(C)C(=O)NC2CCCC2)Oc2cc(Br)ccc2S1(=O)=O,·,30*,·,·,·,-10
CCCCCCCCN1C(=O)[C@H](CC(=O)N2CCN(C(=O)c3ccco3)CC2)C[C@@]2(C(=O)OC)CCCCC=C12,·,30*,·,·,·,-2
C=CCn1c2ccccc2c2nnc(SCCCn3c(=O)[nH]c4ccccc43)nc21,14,31*,9,-5,1,-4
CC1=C(C(=O)OCC(C)C)C2(O)C(=O)c3ccccc3C2(O)N1 (centres undefined),1,30*,5,1,-28,-18
CCN(C(=S)NCCOC)c1cccc2ccccc12,2,-14,2,7,1,·
Cn1cccc1CN(Cc1cccs1)S(=O)(=O)Cc1cc(F)cc(F)c1,·,·,·,·,7,·
O=C(c1cc(C2CC2)on1)N1CC(Oc2nccs2)C1,·,·,·,·,-12,·
O=C(NC(=S)Nc1ccc(S(=O)(=O)Nc2nccs2)cc1)c1ccc(F)c(F)c1,14,42*,97*,15,-7,-11
C[C@@H](CCc1ccccc1)NC(=O)c1nn(C)c2ccccc12,·,·,·,·,-25,·
CC(CC(=O)N1CCc2ccccc21)n1cccn1 (centres undefined),3,35*,2,-1,-6,-8
Cc1ccc(Cl)cc1-c1cc(C(=O)NCc2cc(C(F)(F)F)cc(C(F)(F)F)c2)[nH]n1,·,33*,·,·,·,-19
Cn1cccc1C(=O)N1CCN(S(=O)(=O)c2ccc(C(C)(C)C)cc2)CC1,·,4,·,·,·,·
SMILES,Sa RN4220 lethal,CCHF vOTU inh-1,ugtP null kill,Mtb hypoxia inh,PriA SSB inh,CCHF vOTU inh-2
O=C(O)c1ccc(N/N=C/c2ccc(-c3ccc(Br)cc3)o2)cc1,·,33*,·,·,·,-3
Cc1cc2c(cc1C)C(=O)C(Br)=C(N)C2=O,38,78*,13,-11,-12,57*
O=C1NC(c2ccc(-c3ccccc3[N+](=O)[O-])o2)C(C(=O)c2ccc(F)cc2)C(O)(C(F)(F)F)N1 (centres undefined),8,42*,-9,8,32,5
COc1ccc(Cc2c(Cl)ncnc2Cl)cc1,4,4,4,5,-13,·
Cc1cc(C)cc(OCC(=O)Nc2nc(-c3ccccn3)cs2)c1,4,-7,1,-5,-7,·
COc1ccc(S(N)(=O)=O)cc1C(=O)OCC(=O)N1CCCC(C)C1 (centres undefined),6,30*,13,11,-5,-17
Cc1ccccc1NC1=C/C(=N\S(=O)(=O)c2ccc(C(=O)O)cc2)c2ccccc2C1=O,5,107*,-4,0,·,101*
COC(=O)c1ccccc1NC(=O)CSc1nc2ccccc2c(=O)n1CCC(=O)NCCc1ccc(OC)c(OC)c1,·,·,·,·,-12,·
CN(C)c1ccc2c(c1)C(=NO)c1ccccc1-2,·,·,·,·,53*,·
C=CCOC(=O)c1[nH]c2c(c1C)C(=O)CC(c1ccco1)C2 (centres undefined),6,·,9,·,-6,·
Cc1ccccc1NC1=C(C(=O)c2ccccc2)N(C)S(=O)(=O)c2ccccc21,-4,-4,18,·,1,·
Cc1onc(-c2ccccc2Cl)c1C(=O)Nc1nnc(-c2cc(Cl)sc2Cl)o1,·,·,·,·,-5,·
CCCCCCCCNS(=O)(=O)CCNCc1ccc(OC)cc1,·,32*,·,·,-5,6
O=C(Nc1ccc(Cl)c(C(F)(F)F)c1)C1CC=CC2CCN(Cc3ccccc3)C(=O)C21 (centres undefined),2,·,8,6,·,·
Oc1ccc(CC2CNCCN2CCCCC2CCCCC2)cc1 (centres undefined),-6,·,0,11,·,·
O=C(NCCCn1ccnc1)/C(=C\c1ccco1)NC(=O)c1ccco1,1,-3,1,-3,-7,·
COc1ccc(C(=O)C=C(C)Nc2ccc3c(c2)OCO3)cc1,·,·,·,·,8,·
O=C(O)CC(Cc1ccc(Cl)cc1)C(=O)Nc1ccc([N+](=O)[O-])cc1 (centres undefined),5,3,11,14,-19,·
CCC(=O)N1CCCc2ccc(NS(=O)(=O)CCc3ccc(OC)cc3)cc21,·,·,·,·,9,·
Cc1ccc(S(=O)(=O)Nc2ccc3cc([N+](=O)[O-])ccc3c2[N+](=O)[O-])cc1,71,31*,75,20,14,23
COc1cc2sc(-c3ccccc3OC)c(-c3ccc(OCCN4CCCCC4)cc3)c2cc1OC,·,5,·,·,46*,·
COc1cc(CN2CCN(C(C)C)C(CCO)C2)ccc1OCc1ccccc1 (centres undefined),1,30*,5,0,-9,-5
CCN1CCc2ncnc(SCC(=O)Nc3cccc(C(F)(F)F)c3)c2C1,·,·,·,·,-1,·
CC(C)(C)C(=O)CSc1nnc(CCn2ccc(=O)[nH]c2=O)o1,·,·,·,·,-10,·
CS(=O)(=O)N1CCC(C(=O)N2CCN(C(=O)C3CC3c3ccc4c(c3)OCO4)CC2)CC1 (centres undefined),·,·,·,·,-2,·
O=C(N/N=C/c1ccc(Br)o1)/C(=C/c1ccc([N+](=O)[O-])cc1)NC(=O)c1ccccc1,·,38*,·,·,·,-5
CCOc1cccc2sc(N(CCN(C)C)C(=O)c3ccnn3C)nc12,·,·,·,·,-3,·
Cc1ccc(S(=O)(=O)N2CCCC2C(=O)N2CCOCC2)cc1 (centres undefined),·,·,·,·,0,·
CS(=O)(=O)c1ccc(CCCN)cc1,·,·,·,·,0,·
